# Assay results reported in PubChem BioAssay (EPA / NIEHS).
# Records with an inconclusive call do not appear. Activity calls are given as the source filed them. Rule for the calls: active = hit-call score of the fitted dose curve at least 0.9, where 1 is the maximum; inconclusive = response in the unintended direction; inactive = score below 0.9.
# Read-out: organic anion transporter (SLCO1B1), SLCO1B1 (gene 10599)
# Test: CLD_SLCO1B1_48hr: CellzDirect (CLD) Gene Expression Assay for organic anion transporter (SLCO1B1) at 48 hours (AID 2283707)
# Summary of the method: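 Primary human hepatocytes from two donor preparations dosed daily for two days with multiple concentrations, 0.2% DMSO vehicle. SLCO1B1 mRNA at 48 h by quantitative nuclease protection assay, chemiluminescence; gain-of-signal fitted versus DMSO.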
row,SMILES,outcome
1,Oc1ccccc1-c1ccccc1,inactive
2,Fc1ccc(Oc2ccnc3cc(Cl)cc(Cl)c23)cc1,inactive
3,COP(N)(=O)SC (stereo not given),inactive
4,CCNc1nc(Cl)nc(NCC)n1,inactive
5,CS/C(C)=N/OC(=O)N(C)SN(C)C(=O)O/N=C(\C)SC,inactive
6,COc1nc(NC(C)C)nc(NC(C)C)n1,inactive
7,CCCN(CCC)c1c([N+](=O)[O-])cc(S(N)(=O)=O)cc1[N+](=O)[O-],inactive

# Read-out: alkyl and aryl transferase (GSTA2), GSTA2 (gene 2939)
# Test: CLD_GSTA2_48hr: CellzDirect (CLD) Gene Expression Assay for alkyl and aryl transferase (GSTA2) at 48 hours (AID 2283708);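 note: active means mRNA induction above DMSO vehicle baseline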
# Summary of the method: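 Primary human hepatocytes dosed daily for two days (0.2% DMSO vehicle), harvested at 48 h. GSTA2 mRNA induction measured by quantitative nuclease protection assay with chemiluminescent imaging, fitted for gain of signal relative to DMSO.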
SMILES,outcome,AC50
CCCCNC(=O)n1c(NC(=O)OC)nc2ccccc21,inactive,–
Oc1ccccc1-c1ccccc1,inactive,–
Fc1ccc(Oc2ccnc3cc(Cl)cc(Cl)c23)cc1,inactive,–
CCCC1COC(Cn2cncn2)(c2ccc(Cl)cc2Cl)O1 (stereo not given),inactive,–
CCOC(=O)CC(SP(=S)(OC)OC)C(=O)OCC (stereo not given),inactive,–
CNC(=O)ON=CC(C)(C)SC,inactive,–
CN(C)C(=S)SSC(=S)N(C)C,inactive,–
N#Cc1nn(-c2c(Cl)cc(C(F)(F)F)cc2Cl)c(N)c1S(=O)C(F)(F)F (stereo not given),–,4.25 µM (active)
Cc1ccc(-c2c(Cl)nc(C#N)n2S(=O)(=O)N(C)C)cc1,inactive,–
COP(N)(=O)SC (stereo not given),inactive,–
CNC(=S)S,inactive,–
Cc1c(F)c(F)c(COC(=O)C2C(/C=C(\Cl)C(F)(F)F)C2(C)C)c(F)c1F (stereo not given),inactive,–
CC(C)C1(C)N=C(c2nc3ccccc3cc2C(=O)O)NC1=O (stereo not given),inactive,–
CC(Oc1ccc(Cl)cc1Cl)C(=O)O (stereo not given),inactive,–
N#Cc1cc(Br)c(O)c(Br)c1,inactive,–
OC(c1ccc(Cl)cc1)(c1cncnc1)c1ccccc1Cl (stereo not given),–,15.8 µM (active)
CCCN(CCC)c1c([N+](=O)[O-])cc(S(N)(=O)=O)cc1[N+](=O)[O-],inactive,–
C=CCC1=C(C)C(OC(=O)C2C(C=C(C)C)C2(C)C)CC1=O (stereo not given),inactive,–

# Read-out: glucuronosyltransferase (UGT1A1), UGT1A1 (gene 54658)
# Test: CLD_UGT1A1_48hr: CellzDirect (CLD) Gene Expression Assay for glucuronosyltransferase (UGT1A1) at 48 hours (AID 2283709);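 note: actives increase expression relative to DMSO so potency refers to induction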
# Summary of the method: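 Human primary hepatocytes dosed daily for two days (0.2% DMSO vehicle), harvested at 48 h. UGT1A1 mRNA induction measured by quantitative nuclease protection assay with chemiluminescence; gain of signal versus DMSO; cytotoxicity flagged from morphology.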
SMILES,outcome,AC50
CCCCNC(=O)n1c(NC(=O)OC)nc2ccccc21,inactive,–
Oc1ccccc1-c1ccccc1,inactive,–
Fc1ccc(Oc2ccnc3cc(Cl)cc(Cl)c23)cc1,inactive,–
CCCC1COC(Cn2cncn2)(c2ccc(Cl)cc2Cl)O1 (stereo not given),inactive,–
CCOC(=O)CC(SP(=S)(OC)OC)C(=O)OCC (stereo not given),inactive,–
CNC(=O)ON=CC(C)(C)SC,inactive,–
N#Cc1nn(-c2c(Cl)cc(C(F)(F)F)cc2Cl)c(N)c1S(=O)C(F)(F)F (stereo not given),inactive,–
CON(C)C(=O)Nc1ccc(Cl)c(Cl)c1,inactive,–
COP(N)(=O)SC (stereo not given),inactive,–
CCNc1nc(Cl)nc(NCC)n1,inactive,–
O=C(Nc1ccccc1)Nc1ccnc(Cl)c1,–,6.7 µM (active)
CNC(=S)S,inactive,–
CCOP(=S)(OCC)SCn1c(=O)oc2cc(Cl)ccc21,inactive,–
Cc1c(F)c(F)c(COC(=O)C2C(/C=C(\Cl)C(F)(F)F)C2(C)C)c(F)c1F (stereo not given),inactive,–
CS/C(C)=N/OC(=O)N(C)SN(C)C(=O)O/N=C(\C)SC,inactive,–
CC(C)C1(C)N=C(c2nc3ccccc3cc2C(=O)O)NC1=O (stereo not given),inactive,–
CC(Oc1ccc(Cl)cc1Cl)C(=O)O (stereo not given),inactive,–
COc1nc(NC(C)C)nc(NC(C)C)n1,inactive,–
N#Cc1cc(Br)c(O)c(Br)c1,inactive,–
CC1=C(C(=O)Nc2ccccc2)SCCO1,inactive,–
OC(c1ccc(Cl)cc1)(c1cncnc1)c1ccccc1Cl (stereo not given),inactive,–
Cc1cc(Cl)ccc1OCC(=O)O,inactive,–
CCCN(CCC)c1c([N+](=O)[O-])cc(S(N)(=O)=O)cc1[N+](=O)[O-],inactive,–
CCCCC(CC)COC(=O)c1ccccc1C(=O)OCC(CC)CCCC (stereo not given),inactive,–
C=CCC1=C(C)C(OC(=O)C2C(C=C(C)C)C2(C)C)CC1=O (stereo not given),–,11.1 µM (active)
